Active and inactive are the calls of the source. Unless noted, no stated cut-off is given here; in the data, active means inhibition above about 80%; inactive means the rest.
Tests used:
[1] = CRL2098 osteosarcoma cell growth inhibition, synergistic combos for chromothripsis tumors, BGB or cisplatin IC20 combos (AID 1671454); settings: CRL2098 osteosarcoma cells, drug combinations, stronger effect = higher value;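 further: cells exposed for 96 h before readout; 0% = vehicle DMSO and 100% = killing by high DMSO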
[2] = HD-MB03 medulloblastoma cell growth inhibition, synergistic combos for chromothripsis tumors, BGB or cisplatin IC20 combos (AID 1671455; in the data active means inhibition above about 83%;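 further: 0% = vehicle DMSO and 100% = high DMSO as cytotoxic control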); settings: HD-MB03 medulloblastoma cells, stronger effect = higher value
[3] = UWB1.289 ovarian carcinoma cell growth inhibition, synergistic combos for chromothripsis tumors, BGB or cisplatin combos (AID 1671456); settings: UWB1.289 ovarian carcinoma cells, stronger effect = higher value;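 further: cells exposed to compound for four days; 0% = vehicle DMSO and 100% = killing by high DMSO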
[4] = LFS_MB_2R medulloblastoma cell growth inhibition, synergistic combos for chromothripsis tumors, cisplatin combos (AID 1671457); settings: LFS_MB_2R medulloblastoma cells, stronger effect = higher value;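 further: cells exposed to compound for four days before readout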
[5] = MDA-MB-436 breast carcinoma cell growth inhibition, synergistic combos for chromothripsis tumors, BGB or cisplatin combos (AID 1671458; call rule not given here;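 further: cells exposed for 96 hours; 0% = vehicle DMSO and 100% = killing by high DMSO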); settings: MDA-MB-436 breast carcinoma growth inhibition, drug combinations, stronger effect = higher value
[6] = UWB1.289_BRCA1 ovarian cancer growth, cell-based, BGB or cisplatin combinations (AID 1671459); settings: UWB1.289 BRCA1 ovarian carcinoma, drug combinations, stronger effect = higher value
[7] = human astrocyte viability loss, single and combined drugs, cytotoxicity control for chromothriptic childhood tumor combination screen, cell-based, BGB or cisplatin IC20 combos (AID 1671460); settings: Human astrocytes, drug combinations, stronger effect = higher value;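 further: cells exposed to compounds for 96 hours before viability readout; 0% = vehicle and 100% = killing control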
[8] = growth inhibition of BT084 medulloblastoma cells, cell-based, ICGC_MB145, cisplatin and BGB IC40 combos (AID 1671461); settings: drug combinations, stronger effect = higher value;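 further: cells exposed to drugs for 96 hours; 0% = vehicle DMSO and 100% = high DMSO full killing control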
[9] = growth inhibition of RCMB18 medulloblastoma cells, cell-based, cisplatin and BGB IC40 combos (AID 1671462); settings: stronger effect = higher value;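 further: cells exposed to compound for four days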
[10] = growth inhibition of CRL1545 osteosarcoma cells, cell-based, cisplatin and BGB IC20 combos (AID 1671464); settings: stronger effect = higher value;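 further: cells exposed to compound for 96 hours before readout; 0% = vehicle DMSO and 100% = high DMSO killing control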
[11] = LFS_MB_P medulloblastoma growth inhibition, cell-based, chromothripsis tumors, cisplatin or BGB combos (AID 1671449); settings: LFS_MB_P medulloblastoma cells;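 further: cells exposed for 96 hours; 0% = vehicle DMSO and 100% = killing by high DMSO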
[12] = HDN33 neuroblastoma growth inhibition, cell-based, chromothripsis tumors, cisplatin or BGB combos (AID 1671450); settings: HDN33 neuroblastoma cells, stronger effect = higher value;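 further: cells exposed to compound for four days; 0% = vehicle DMSO and 100% = cell killing by high DMSO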
[13] = ICB984 medulloblastoma cell growth inhibition, synergistic combos for chromothripsis tumors, cisplatin or BGB combos (AID 1671451; call rule not given here;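 further: cells exposed for 96 hours before readout; 0% = vehicle DMSO and 100% = killing by high DMSO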); settings: ICB984 medulloblastoma cells, drug combinations, stronger effect = higher value
[14] = LFS_MB_1R medulloblastoma cell growth inhibition, synergistic combos for chromothripsis tumors, cisplatin or BGB combos (AID 1671452); settings: LFS_MB_1R medulloblastoma cells, stronger effect = higher value;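 further: cells exposed for 96 hours before readout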
[15] = HTB85 osteosarcoma cell growth inhibition, synergistic combos for chromothripsis tumors, BGB or cisplatin IC20 combos (AID 1671453); settings: HTB85 osteosarcoma cells, drug combinations, stronger effect = higher value;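 further: cells exposed for 96 hours before readout; 0% = vehicle DMSO and 100% = high DMSO killing control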
[16] = measured here: combination with BGB at IC20, at 0.5 µM
[17] = measured here: combination with cisplatin at IC20, at 0.5 µM
[18] = measured here: combo with BGB at IC20, at 0.5 µM
[19] = measured here: combo with cisplatin at IC20, at 0.5 µM
[20] = measured here: inhibition with BGB combination, at 0.05 µM
[21] = measured here: inhibition with cisplatin combination, at 0.05 µM
[22] = measured here: combination with cisplatin, at 0.5 µM
[23] = measured here: combination with cisplatin, at 5 µM
[24] = measured here: BGB combination, at 0.5 µM
[25] = measured here: BGB combination, at 5 µM
[26] = measured here: cisplatin combination, at 0.5 µM
[27] = measured here: cisplatin combination, at 5 µM
[28] = BGB combination, concentration series, at 5 µM
[29] = cisplatin combination, concentration series, at 5 µM
[30] = measured here: combo with BGB IC20, at 0.5 µM
[31] = measured here: combo with cisplatin IC20, at 0.5 µM
[32] = cisplatin combination, at 0.5 µM
[33] = measured here: BGB IC40 combination 0.05 uM, at 0.05 µM
[34] = measured here: BGB IC40 combination, at 0.05 µM
[35] = measured here: with BGB IC20 combination, at 0.5 µM
[36] = measured here: with cisplatin IC20 combination, at 0.5 µM
[37] = measured here: combination with BGB IC40, at 0.05 µM

CCC(C)C(=O)OC1CC(C)C=C2C=CC(C)C(CCC3CC(O)CC(=O)O3)C21 (stereo unspecified)
inhibition ([1]; at 0.5 µM): -29.5% (inactive) | inhibition [1, 16]: -33% | inhibition [1, 17]: -19.4% | inhibition ([2]; at 0.5 µM): 30.1% (inactive) | inhibition [2, 18]: 26.5% | inhibition [2, 19]: 26.8% | inhibition ([3]; at 0.5 µM): 5.25% (inactive) | inhibition [3, 20]: -16.1% | inhibition [3, 21]: 5.33% | inhibition ([4]; at 0.5 µM): -20.3% (inactive) | inhibition [4, 22]: -23.3% | inhibition [4, 23]: -7.2% | inhibition ([5]; at 0.5 µM): -16.4% (inactive) | inhibition [5, 24]: -18.4% | inhibition [5, 25]: -6.45% | inhibition [5, 26]: -23% | inhibition [5, 27]: 8.95% | inhibition [6, 28]: 23.4% | inhibition ([6]; at 0.5 µM): 3.85% (inactive) | inhibition [6, 29]: 29.3% | inhibition ([7]; at 0.5 µM): -9.68% (inactive) | inhibition [7, 30]: -8.02% | inhibition [7, 31]: -11.2% | inhibition ([8]; at 0.5 µM): 6.42% (inactive) | inhibition [8, 32]: 24.4% | inhibition ([8]; cisplatin combination, at 5 µM): 33.2% | inhibition [8, 33]: 4.47% | inhibition ([8]; single agent, at 5 µM): 25.9% | inhibition ([9]; at 0.5 µM): 1.38% (inactive) | inhibition ([9]; cisplatin combo, at 5 µM): 4.72% | inhibition [9, 34]: -3.68% | inhibition [9, 22]: 2.71% | inhibition ([9]; single agent, at 5 µM): 8.59% | inhibition ([10]; at 0.5 µM): 4.53% (inactive) | inhibition [10, 35]: 12.6% | inhibition [10, 36]: 0.492% | inhibition ([10]; single agent, at 0.05 µM): -12.7% | inhibition ([10]; single agent, at 5 µM): 11.3%

CO[C@H]1/C=C/O[C@@]2(C)Oc3c(C)c(O)c4c(O)c(c5c(c4c3C2=O)=NC2(CCN(CC(C)C)CC2)N=5)NC(=O)/C(C)=C\C=C\[C@H](C)[C@H](O)[C@@H](C)[C@@H](O)[C@@H](C)[C@H](OC(C)=O)[C@@H]1C
inhibition ([11]; at 0.5 µM, stronger effect = higher value): 6.6% (inactive) | inhibition ([11]; measured here: combination with BGB IC20, at 0.005 µM): -30.2% | inhibition ([11]; measured here: combination with BGB IC40, at 0.005 µM): -46.5% | inhibition [11, 37]: -18.6% | inhibition ([11]; measured here: combination with cisplatin, at 0.5 µM, stronger effect = higher value): 63% | inhibition ([11]; measured here: combination with cisplatin, at 5 µM, stronger effect = higher value): -0.387% | inhibition ([12]; BGB combo, at 5 µM): -22.5% | inhibition ([12]; at 0.5 µM): 1.4% (inactive) | inhibition ([12]; cisplatin combo, at 5 µM): -9.76% | inhibition [12, 35]: -13.2% | inhibition [12, 36]: 8.47% | inhibition ([12]; single agent, at 5 µM): 11% | inhibition ([13]; BGB IC20 combo, at 0.005 µM): 3.39% | inhibition ([13]; BGB IC40 combo, at 0.005 µM): 6.3% | inhibition ([13]; BGB IC40 combo, at 0.05 µM): 12% | inhibition ([13]; at 0.5 µM): -8.24% (inactive) | inhibition ([13]; cisplatin combo, at 0.05 µM): 7.56% | inhibition ([13]; cisplatin combo, at 0.5 µM): -8.29% | inhibition ([13]; cisplatin combo, at 5 µM): 0.667% | inhibition ([13]; measured here: 5 uM single agent, at 5 µM): -5.87% | inhibition ([14]; at 0.5 µM): -1.23% (inactive) | inhibition [14, 37]: -1.35% | inhibition [14, 22]: 1.03% | inhibition [14, 23]: -6.05% | inhibition ([15]; at 0.5 µM): 5.7% (inactive) | inhibition ([15]; measured here: with BGB IC20, at 0.5 µM): 19% | inhibition ([15]; measured here: with BGB IC20, at 5 µM): 26.5% | inhibition ([15]; measured here: with cisplatin IC20, at 0.5 µM): -4.7% | inhibition ([15]; measured here: with cisplatin IC20, at 5 µM): 9.84% | inhibition ([15]; single agent, at 5 µM): 14.9% | inhibition ([1]; at 0.5 µM): 1.32% (inactive) | inhibition [1, 16]: -21.2% | inhibition [1, 17]: 29.4% | inhibition ([2]; at 0.5 µM): 5.15% (inactive) | inhibition [2, 18]: 7.14% | inhibition [2, 19]: 3.29% | inhibition ([3]; at 0.5 µM): 1.18% (inactive) | inhibition [3, 20]: 4.24% | inhibition [3, 21]: -0.452% | inhibition ([4]; at 0.5 µM): 1.7% (inactive) | inhibition [4, 22]: 13.1% | inhibition [4, 23]: 18.7% | inhibition ([5]; at 0.5 µM): 0.36% (inactive) | inhibition [5, 24]: 1.73% | inhibition [5, 25]: -12.5% | inhibition [5, 26]: -2.44% | inhibition [5, 27]: -1.97% | inhibition [6, 28]: -1.95% | inhibition ([6]; at 0.5 µM): 1.5% (inactive) | inhibition [6, 29]: 4.45% | inhibition ([7]; at 0.5 µM): -10.5% (inactive) | inhibition [7, 30]: -5.38% | inhibition [7, 31]: -10.5% | inhibition ([8]; at 0.5 µM): 0.406% (inactive) | inhibition [8, 32]: -4.06% | inhibition ([8]; cisplatin combination, at 5 µM): -22.6% | inhibition [8, 33]: -14.2% | inhibition ([8]; single agent, at 5 µM): 14.2% | inhibition ([9]; at 0.5 µM): -2.39% (inactive) | inhibition ([9]; cisplatin combo, at 5 µM): 17.1% | inhibition [9, 34]: -17.4% | inhibition [9, 22]: -9.55% | inhibition ([9]; single agent, at 5 µM): 16.6% | inhibition ([10]; at 0.5 µM): 7.88% (inactive) | inhibition [10, 35]: -2.39% | inhibition [10, 36]: 11.6% | inhibition ([10]; single agent, at 0.05 µM): 4.52% | inhibition ([10]; single agent, at 5 µM): -19.7%
